In all, about 9,900 sequences were measured (“r (bound/input frequency ratio)”: median about 0.7, highest 2% from about 6.5 on). The sample holds the highest values, similar sequences and a random draw of the others, so the mix is not that of the screen.

The values that follow come from article PMC12864922, “TDP-43 directly inhibits mRNA accumulation in neurites through modulation of mRNA stability”.

Sequences and labels used below:
B1: ENSMUSG00000043670.57|Diras1|205:210 (ssRNA)
RNA: GGGAGUUCUACAGUCCGACGAUCGCUUCGAUAUCCGCAUGCUACCUGCCUCUUCACACCUCCAUAGCUUCAUCCUUUGCAGACCUCUCCCUCUAUAUCUCUUUGCUCCCCCACCCCCAUUCUAUCUGCACCCCACAACCACACACUGGAGGUUUGAUCCCUGUGGAUCUGAAAACAGGGACCUGGCUAAGGAACUGCUCAUCCCAGUCAGGCCCAGAGAGGUUACCUUGCCUCUCCAUCUCUGUCCCACACACCCCAGCCAUGCCCACUGUCCCUGUCCCUCACAUUCUAUCACUGUGACCUCCUCUUGCGGUCGCACUAGUGUGGAAUUCUCGGGUGUCAAGG
B2: ENSMUSG00000032194.139|Kank2 (ssRNA)
RNA: GGGAGUUCUACAGUCCGACGAUCGCUUCGAUAUCCGCAUGCUAGGAAAUGACCAACUUACAAGAAGUUAUGCUGACCUCCCUGUUCCCCACGGGGAGUGCUUGGCAGAGGAGACUACUUCUAGAAAUACUUUCAGACCUACAGACAAAAAAGAAAAAAGGCCAUUCCGGAGUGACUCCCAGCAUCACAGCCCAGAACCUCCUCCUCAAAGGAGAGUAAACAGAGACUGUGAUACUGACCAAGUACAGGCGCUCGCUAUGAAGCCCAUAUGUUCCUGAUUAAGAGCUGGCUGGCCUCAGAGCACCUCUUGCGGUCGCACUAGUGUGGAAUUCUCGGGUGUCAAGG
B3: ENSMUSG00000004113.476|Cacna1b|225:230 (ssRNA)
RNA: GGGAGUUCUACAGUCCGACGAUCGCUUCGAUAUCCGCAUGCUAAGAGAGAGAGAUCCAGUCAUGCAACACAAAUGGGAUCUACUUUUAAACAACAGUCCUUUGACUAGUUUGCUGCCUGAAUAAUAUUUACAAACUAAACUUUGGAUUCUGCUCUUGUUUCUACAAUGAUUUUUUGUAUAAAGCAAAGUCCUUGGAUUAAAUAAAAACAACCCAAAAAAAAAAUCAAAAUCAAAACCCAGGAUGCAACUGGGUGAUACCUGAGGACACACACACUCAGUGCGUCGGUGGAGAGGGUAUACUGCCUCUUGCGGUCGCACUAGUGUGGAAUUCUCGGGUGUCAAGG
B4: ENSMUSG00000090935.398|Synj2bp (ssRNA)
RNA: GGGAGUUCUACAGUCCGACGAUCGCUUCGAUAUCCGCAUGCUAAAUUUCCUUCUUUUCAGUAAAUUGGCCAGACUAUUAUUUUGACAUAAGAUUAUGAAGAGUUUUCCCGACAGUCUAGCAGUCACUUAACAGAUGUUGAUUGCACAUUAGUUUUGUCAGGACACCUUUAUAAAAAGAGAAAUGCACAUAUUUCAUCCAAAGGGACAUUGUGGUUACAGUUAGGAAGGAAACCCUUAAAAUGGAGUUAGUUAUCUAAGUGUAAGUUGUUUAUAUUACAGACAGCAAAAGAAAAUAGCUCCUGACUCUUGCGGUCGCACUAGUGUGGAAUUCUCGGGUGUCAAGG

In the assay the target is TDP-43 (Homo sapiens, UniProt Q13148 1-414). In words: RNA Bind-n-Seq with designed 260-mer pool; 25 mM Tris-HCl, 150 mM KCl, 3 mM MgCl2, BSA (printed 500 mg/mL), 20 units/mL SUPERase IN; pH not stated; 500 nM RNA pool, 1 h, 4 C; TDP-43 5, 50, 500 nM; high values mean tight binding. The settings on record: protein: recombinant; tags: SBP (GST cleaved off with PreScission; pGEX-GST-SBP). The method in brief: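 The incubation lasted 1 h at 4 °C and used 500 nM of an in vitro-transcribed 260-nt 3′ UTR oligo pool with recombinant SBP-tagged TDP-43 at 5, 50 or 500 nM immobilized on streptavidin beads. It took place in 25 mM Tris-HCl, 150 mM KCl, 3 mM MgCl2, BSA and SUPERase IN. Bound RNA was washed, eluted with biotin, converted to cDNA, PCR-amplified and sequenced to give R, each oligo's normalized abundance in the bound sample divided by that in input. Two independent protein batches provided the duplicates.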
Sequence of TDP-43 (Q13148 whole entry): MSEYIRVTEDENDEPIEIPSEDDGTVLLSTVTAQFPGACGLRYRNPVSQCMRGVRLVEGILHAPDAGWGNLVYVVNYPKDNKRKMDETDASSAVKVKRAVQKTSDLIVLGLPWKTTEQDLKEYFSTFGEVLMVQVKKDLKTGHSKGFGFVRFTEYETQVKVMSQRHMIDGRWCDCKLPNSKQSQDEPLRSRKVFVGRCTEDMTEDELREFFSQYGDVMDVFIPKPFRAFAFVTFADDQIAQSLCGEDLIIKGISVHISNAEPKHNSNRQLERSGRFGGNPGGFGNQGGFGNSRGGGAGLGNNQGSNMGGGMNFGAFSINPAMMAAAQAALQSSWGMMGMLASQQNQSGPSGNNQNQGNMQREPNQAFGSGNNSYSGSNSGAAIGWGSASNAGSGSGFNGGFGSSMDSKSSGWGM
Regarding B1, the binding signal is 2.63 R (bound/input frequency ratio).

As for B2, the binding signal is 0.307 R (bound/input frequency ratio).

As for B3, the binding signal is 0.46 R (bound/input frequency ratio).

As to B4, the binding signal is 0.033 R (bound/input frequency ratio).
